In all, about 13,000 compounds went through this assay and about 3,200 (25%) showed an effect of 50% or more. The list shows a part of the results.

We go through 70 molecules from publication PMC4552634, “A New Set of Chemical Starting Points with Plasmodium falciparum Transmission-Blocking Potential for Antimalarial Drug Discovery” (PLoS ONE, 2015).

The test system of the experiment is P. falciparum stage V gametocytes. Also noted: BacTiter-Glo ATP luminescence viability of purified stage V gametocytes in 384-well plates, per cent inhibition versus DMSO. As to conditions: 48 h, 5 µM; inhibitor.
What is called % Inhibition is the change of the read-out against control, counted positive when it falls. With `Cc1nc2ccc(Nc3nccc(-c4c(-c5cccc(NC(=O)c6c(F)cccc6F)c5)nn5ccccc45)n3)cc2nc1C` [TCMDC-135906], the “% Inhibition” value is listed as -53.2%.
For `O=c1cc(NCCCNCc2ccc(Cl)c(Cl)c2)[nH]c2ccc(Cl)cc12` [TCMDC-139400] the value was 23.89%; for `N=C(N)NN=CC(=O)Nc1ccc(Cl)cc1` [TCMDC-137472], 9.695%.
For `CC[C@H]1CN2CC[C@H]1C[C@H]2[C@H](O)c1cc(-c2ccc(OC(F)(F)F)cc2)nc2ccc(OC)cc12` [TCMDC-141214] the value was 67.8%; for `CCN(CCNC(=O)C1CCN(c2cc(-c3cccc(C)c3)ncn2)CC1)Cc1ccccc1` [TCMDC-124739], 86.1%; for `CCCCNC(=O)[C@@H]1CCCN1C(=O)c1ccc(O)c(-c2ccc(Cl)c(Cl)c2)c1` [TCMDC-140837], 7.64%.
The result for `CC(Cc1ccc(C(=O)Nc2ccc(CC(C)NCCc3cccc(Cl)c3)cc2)cc1)NCCc1ccc(C(F)(F)F)cc1` (stereo not shown) [TCMDC-139790] reads 137.5%.
As to `Cc1cccc(-c2nn(-c3ccccc3)c3[nH]c(=O)c(CNC4CCCC4)cc23)c1` [TCMDC-136663], the “% Inhibition” value is on record as 9.349%.
The result for `c1ccc(Oc2ccc(Nc3ccnc4ccc(-c5ccccn5)cc34)cc2)cc1` [TCMDC-138118] reads -22.81%; that for `O=C(/C=C/c1ccc(Cl)c(Cl)c1)NCCCCCN1CCCN(C(=S)Nc2ccc(Cl)c(Cl)c2)CC1` [TCMDC-135896], -3.43%; that for `NCC1CCCN1Cc1cccc(-c2cccc(-c3nc4ccc(F)cc4[nH]3)c2)c1` (stereo not shown) [TCMDC-133001], 98.63%.
The result for `O=S(=O)(NC1CCN(c2ccnc3cc(Cl)ccc23)C1)c1ccc(F)cc1` (stereo not shown) [TCMDC-133654] reads 5.841%; that for `Cc1[nH]c2ccc(-c3ccc(N(C)C)cc3)cc2c(=O)c1Cl` [TCMDC-136188], 61.07%.
With `CCC(O)(C#Cc1c(C)nc(N)nc1N)CC` [TCMDC-137329], the “% Inhibition” value is listed as 41.32%.
For `Cn1c(=O)c(-c2c(Cl)cccc2Cl)cc2cnc(Nc3ccc(N4CCOCC4)cc3)nc21` [TCMDC-137156] the value was -23.94%; for `O=C(Nc1cccc(CN2CCN(Cc3ccc(O)cc3)CC2)c1)c1cc2ccccc2s1` [TCMDC-134624], 6.138%; for `O=C(Nc1ccc(Cl)cc1)c1cc(Cl)ccc1NC(=O)C1CCc2ccccc2O1` (stereo not shown) [TCMDC-136640], -15.02%.
For `COc1ccc(CNC(=O)c2cnc3cc(-c4c(C)noc4C)ccc3c2Nc2ccccc2C(C)(C)C)cc1.Cl` [TCMDC-136367] the value was -23.94%.
The result for `Cc1ccc(NC(=O)c2ccc3nccnc3c2)cc1OC1CCN(Cc2ccc(F)cc2)CC1` [TCMDC-133748] reads -13.13%; that for `CCCCCCN1CCCN(Cc2ccc(C(=O)Nc3ccc(C)c(F)c3)cc2)CC1` [TCMDC-136411], 22.16%.
In the case of `COc1ccc(C(=O)NC2CCN(c3ccnc4cc(Cl)ccc34)C2)cc1` (stereo not shown) [TCMDC-133648], the “% Inhibition” value amounted to 42.46%.
The result for `C[C@H](Cc1ccc(OCCCCCCOc2ccccc2)cc1)NC[C@H](O)c1cccc(Cl)c1` [TCMDC-131552] reads 11.17%; that for `Cc1noc(-c2ccc(N3CCC(C(=O)N4CCN(C(C)C)CC4)CC3)cc2)n1` [TCMDC-136012], 8.914%.
The result for `CC(C)(C)Nc1cc(C(=O)N[C@@H](Cc2ccccc2)[C@H](O)CNC2CCOCC2)cc(N2CCCCS2(=O)=O)c1` [TCMDC-135686] reads 8.531%.
The result for `CC(=O)COc1c(C2CCN(CCCCNC(=O)c3ccc(-c4ccc(C(F)(F)F)cc4)cc3)CC2)ccc2c1CCCC2` [TCMDC-138738] reads 105.6%; that for `CCCc1ccccc1Nc1nc(C)cc(N(CC)CCCN2CCCCC2)n1` [TCMDC-132434], 49.3%.
As to `c1cc(CNCC2CCN(CC3CCCCC3)CC2)cc(-n2ccnc2)c1` [TCMDC-141675], the “% Inhibition” value is on record as 21.38%.
For `CC[C@H](C)CNC(=O)c1cccc(-c2cccc(CN3CCC(N4CCCC4)CC3)c2)n1` [TCMDC-134224] the value was 16.22%; for `CCC1CCc2cc(N)cc(-c3nc4c(c(C)nn4CC)c(=O)[nH]3)c2O1` (stereo not drawn) [TCMDC-131857], 1.879%; for `CCCNC[C@@H](O)[C@H](Cc1ccccc1)NC(=O)c1cc(NCC)cc(N2CCCC2=O)c1` [TCMDC-138890], 18.6%.
For `CC(=O)c1cccc(NC(=O)N2CCCN(CCCCCNC(=O)/C=C/c3ccc(Cl)c(Cl)c3)CC2)c1` [TCMDC-135752], the “% Inhibition” value is recorded as -19.76%.
For `Cc1cc(N2CCC(NS(=O)(=O)c3ccc(F)cc3)CC2)nc(Nc2cccc(C#N)c2)n1` [TCMDC-134214] the value was 18.32%; for `O=C(/C=C/c1ccc(Cl)c(Cl)c1)NCCCCCN1CCC(CCNC(=O)/C=C/c2ccccc2F)CC1` [TCMDC-140006], -17.66%.
For `O=C(NCCc1ccc(Cl)c(Cl)c1)C1CCCN(C(=O)c2ccc(O)c(-c3ccc(Cl)c(Cl)c3)c2)C1` (stereo not shown) [TCMDC-140892] the value was -3.917%.
Consider `CCCCCC(C)(C)NC[C@@H](O)[C@H](Cc1ccccc1)NC(=O)c1cc(NCC)cc(N2CCCC2=O)c1` [TCMDC-138912], for which the “% Inhibition” value was 10.89%.
The result for `CN(Cc1c(Cl)cnn1C)S(=O)(=O)c1ccc2ccccc2c1` [TCMDC-124903] reads 3.551%.
The result for `CCCN1CCN(CCNc2c3ccccc3nc3ccccc23)CC1` [TCMDC-137549] reads 102.5%.
For `Cc1cccc2nc(-c3ccc(-c4ccc(NC(=O)Nc5ccc(F)c(F)c5F)cc4)s3)[nH]c12` [TCMDC-133222] the value was -13.04%; for `COc1ccc(-n2nc(C)c3c2NC(=O)CC3c2ccccc2OCc2ccc(F)cc2)cc1` (stereo not shown) [TCMDC-124906], 40.61%.
As to `COc1ccc2nc3cc(Cl)ccc3c(NCCNCC(O)CO)c2n1` (stereo not shown) [TCMDC-137938], the “% Inhibition” value is given as 74.53%.
For `CCN(CC)CCNc1nccc(N(C)c2ccc(NC(=O)Nc3cc(C(F)(F)F)ccc3F)cc2)n1` [TCMDC-141632] the value was 74.5%.
For `COC(=O)COc1cc(C(=O)NCCCCN2CCC(c3ccc4c(c3OC)CCCC4)CC2)ccc1-c1ccc(Cl)cc1` [TCMDC-134372] the value was 38.74%; for `CCn1ncc2c(N3CCCC3=O)cc(C(=O)N[C@@H](Cc3ccccc3)[C@H](O)CNC(C)(C)c3cccc(C(F)(F)F)c3)cc21` [TCMDC-135064], 21.85%; for `COc1ccc(Nc2ncc3c(-c4cccc(NC(=O)Cc5cccc(F)c5)c4)c[nH]c3n2)cc1OC` [TCMDC-135251], -27.44%.
For `COc1ccc2ncc(Cl)c([C@@H](O)CN3CCC(NCc4cc5c(cn4)OCCO5)CC3)c2c1` [TCMDC-135470] the value was 13.81%; for `Cc1cccc2nc(-c3cccc(-c4cccc(C(=O)N5CCCCC5CN5CCC(O)C5)c4)c3)[nH]c12` (stereo not shown) [TCMDC-132347], 6.025%.
Regarding `O=C(NCc1ccc(F)cc1)c1cc(Br)cc(N2CCN(c3ccncc3)CC2)c1` [TCMDC-135150], the “% Inhibition” value is reported as 12%.
For `Cc1cc(NC(=O)c2ccc(S(=O)(=O)N(Cc3ccccc3)C(C)C)cc2)no1` [TCMDC-123547] the value was -7.124%; for `CCNC(=O)N1CCc2ccc(Oc3nc(NCc4ccccc4OC)ncc3C)cc2CC1` [TCMDC-133414], 17.56%; for `CCN(CC)CCN(Cc1ccc(-c2ccc(C(F)(F)F)cc2)cc1)C(=O)Cn1nc(-c2ccc(C(F)(F)F)cc2)ccc1=O` [TCMDC-141575], 69.38%.
For `O=C(CSc1nccn1C1CCCC1)Nc1cc(C(F)(F)F)ccc1Cl` [TCMDC-125066] the value was 0.3827%.
For `CC[C@H]1CN2CC[C@@H]1C[C@H]2[C@H](O)c1cc(N2CCC(O)CC2)nc2ccc(OC)cc12` [TCMDC-141415] the value was 17.87%.
Turning to `COc1c(C2CCN(CCCCNC(=O)c3oc(-c4ccc(Cl)cc4)cc3CO)CC2)ccc2c1CCCC2` [TCMDC-134829], the “% Inhibition” value is reported as -10.73%.
For `COCCn1c(-c2cccc(Cl)c2)nn(-c2ccc([N+](=O)[O-])cc2Cl)c1=S` [TCMDC-135130] the value was 91.77%; for `COc1cc2c(cc1N1CC(C)NC(C)C1)N(C(=O)c1ccc(-c3ccc(-c4ncc[nH]4)cc3C)cc1)CC2` (stereo not drawn) [TCMDC-141160], 13.02%.
The result for `NC(N)=Nc1nc(CCCCCCCCc2csc(N=C(N)N)n2)cs1` [TCMDC-137552] reads 85.12%.
Take `CN(C)CC(=O)Nc1cccc(Nc2nccc(NCC(O)c3ccccc3)n2)c1` (stereo not shown) [TCMDC-136472]: the “% Inhibition” value is 19.31%.
For `CCN(CC)CCCC(C)Nc1cc(C)nc2cc(Cl)ccc12` (stereo not drawn) [TCMDC-124246] the value was 33.92%.
For `CCCCN1CC[C@@H](CCC(O)c2cc(OCCC)nc3ccc(OC)cc23)[C@@H](CC)C1` (stereo partly shown) [TCMDC-131499] the value was 36.19%; for `O=C(CC1NC(=O)c2ccccc21)Nc1ccc(-c2ccc(-c3nc4ccc(C(F)(F)F)cc4[nH]3)cc2)cc1` (stereo not drawn) [TCMDC-137095], 71.74%; for `CC(CN(C)C)C(=O)Nc1ccc(-c2cccc(-c3nc4ccc(C(F)(F)F)cc4[nH]3)c2)cc1` (stereo not shown) [TCMDC-137109], -30.4%.
The result for `Cc1ccc(C(=O)Nc2ccc(Nc3ccnc4cc(-c5nccs5)ccc34)cc2O)cc1` [TCMDC-138298] reads 75.39%; that for `Cc1cccc2nc(-c3ccc(-c4ccc(NC(=O)C(C)CN(C)C)cc4)s3)[nH]c12` (stereo not shown) [TCMDC-137115], 20.93%; that for `COc1ccc(Cl)cc1N1CCN(CCCNC(=O)c2ccc(-c3nc4ccncc4[nH]3)c(Br)c2)CC1` [TCMDC-140145], -23.34%.
In the case of `Oc1c(CN2CCCC(C(F)(F)F)C2)cc(Cl)c2ccccc12` (stereo not shown) [TCMDC-124857], the “% Inhibition” value was 96.48%.
The result for `Cc1c(-c2ccc3c(c2)C(NCCCN2CCCCC2)CC3)cnc(N)c1C` (stereo not shown) [TCMDC-138320] reads 53.54%; that for `CCn1c(C2CCN(CCC3CCN(C(=O)/C=C/c4ccc(Cl)c(Cl)c4)CC3)CC2)nc2ccccc21` [TCMDC-140221], -5.757%.
The result for `O=C(Nc1ccccc1)Nc1cccc(-c2cc(CNCCc3ccccc3)sc2-c2ccncc2)c1` [TCMDC-135632] reads -27.66%; that for `Nc1ncc(-c2ccc3nccc(-c4ccncc4)c3c2)cc1S(=O)(=O)N1CCOCC1` [TCMDC-134180], 94.06%; that for `CN(C)c1ccc(CN2CCC(NC(=O)c3ccc(-c4ccc(N(C)C)cc4)s3)CC2)cc1` [TCMDC-134331], 56.81%.
